The list is not random: actives were taken first. Their share in the collection is about 4.6%.
ADAM17 inh: ADAM17 inhibitors, primary screen, biochemical, QFRET; Disintegrin and metalloproteinase domain-containing protein 17 (Homo sapiens), P78536; recombinant ADAM17, EDANS/DABCYL FRET peptide cleavage; inhibition, % at 6.95 µM; 0.83% of 370,000 active; AID 720648, 2013;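 active means inhibition above the mean of compounds lying between control limits plus 3 SD, set per campaign, cut at about 8.5% in these data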;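 further: 0% = DMSO-only wells as the low control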
KLK7 zymogen act: proKLK7 zymogen activators, primary screen, biochemical, fluorescence intensity | 0.9% of 370,000 active | purified proKLK7, EDANS-DABCYL substrate fluorescence; 100% is mature enzyme control, 0% vehicle | Kallikrein-7 (Homo sapiens), P49862 | activation, % at 7 µM;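 active means activation above the mean of all tested compounds plus 3 SD, computed per campaign excluding outliers beyond control limits, cut at about 13% in these data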
FAS TE block: FAS thioesterase domain inhibitors, primary screen, biochemical, fluorescence intensity, uHTS. Fatty acid synthase (Homo sapiens), P49327. recombinant FAS-TE, OMFH fluorogenic substrate, fluorescence endpoint. inhibition, % at 15 µM. 0.67% of 360,000 active. AID 602261, 2012;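 active means compounds whose normalised, plate-corrected inhibition of enzyme fluorescence in the single-dose primary screen is 50% or more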;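 further: 0% = DMSO with enzyme and 100% = substrate without enzyme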
GRIN3A LBD mod: binders of NR3A ligand-binding domain, primary screen, biophysical, differential scanning fluorimetry, uHTS | NR3A LBD differential scanning fluorimetry, Tm shift; 0% = protein alone, 100% = glycine-bound protein | Tm shift relative to glycine control, % at 25 µM | 2.5% of 340,000 active | AID 1259313, 2017;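 active means melting temperature shift of at least 10% of the positive control shift, at one fixed dose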
ADAM10 inh: human ADAM10 inhibitors, primary screen, biochemical, QFRET, HTS; 0.62% of 370,000 active; AID 720582, 2013; inhibition, % at 7 µM; Disintegrin and metalloproteinase domain-containing protein 10 (Homo sapiens), O14672; recombinant ADAM10, EDANS/DABCYL FRET peptide cleavage, 3 h;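 active means inhibition above a per-campaign cutoff equal to the mean of compounds falling between control-based bounds plus 3 SD, cut at about 20% in these data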;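 further: 0% = DMSO wells while the 100% control is not disclosed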
Target sequence (O14672 214-748 limits assumed): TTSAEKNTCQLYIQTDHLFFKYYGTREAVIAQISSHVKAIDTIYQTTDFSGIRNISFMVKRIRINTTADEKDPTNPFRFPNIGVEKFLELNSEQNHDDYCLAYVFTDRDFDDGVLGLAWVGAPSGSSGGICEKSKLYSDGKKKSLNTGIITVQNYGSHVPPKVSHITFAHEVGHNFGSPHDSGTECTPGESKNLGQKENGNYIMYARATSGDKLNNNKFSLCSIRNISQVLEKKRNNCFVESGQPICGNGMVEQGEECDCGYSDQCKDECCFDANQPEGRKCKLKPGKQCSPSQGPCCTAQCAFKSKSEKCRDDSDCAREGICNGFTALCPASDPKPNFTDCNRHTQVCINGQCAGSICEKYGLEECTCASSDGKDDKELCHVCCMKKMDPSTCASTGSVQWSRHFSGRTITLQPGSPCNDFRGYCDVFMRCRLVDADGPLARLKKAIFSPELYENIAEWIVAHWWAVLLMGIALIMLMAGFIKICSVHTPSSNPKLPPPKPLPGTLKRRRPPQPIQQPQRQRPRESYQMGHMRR
ADAM10 ctr: ADAM10 inhibitors, counter-screen for ADAM17 exosite inhibitor project, biochemical, FRET, human ADAM10; shares compounds with ADAM17 inh; recombinant ADAM10, EDANS/DABCYL FRET peptide cleavage, 3 h; inhibition, % at 6.95 µM; 47% of 2,900 active;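 active means mean inhibition over the triplicate runs exceeds the activity threshold set in the earlier primary screen, cut at about 20% in these data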;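 further: 0% = DMSO wells and 100% = marimastat wells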
ADAM17 confirm: ADAM17 inhibitors, hit retest, confirmation, biochemical, QFRET peptide cleavage; shares compounds with ADAM17 inh; recombinant ADAM17, EDANS/DABCYL QFRET peptide cleavage; inhibition, % at 6.95 µM; 65% of 2,900 active; AID 743257, 2014;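 active means mean inhibition across replicates above the hit cutoff set in the primary screen, cut at about 8.5% in these data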;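 further: 0% = DMSO wells and 100% = marimastat wells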
* marks the source's active call; other numbers are inactive results.

Results for C[C@@H]1CN([C@H](C)CO)C(=O)c2cc(NC(=O)Cc3cn(C)c4ccccc34)ccc2O[C@H]1CN(C)C(=O)Nc1ccc2c(c1)OCO2 ?
ADAM17 inh: 14*; KLK7 zymogen act: 0; FAS TE block: 0; GRIN3A LBD mod: -5; ADAM10 inh: 18; ADAM10 ctr: 5; ADAM17 confirm: 5

How did Cc1ccc(S(=O)(=O)N2CCN(C(=O)COC(=O)CNC(=O)c3ccccc3)CC2)c(C)c1 do in these assays?
ADAM17 inh: 3; KLK7 zymogen act: 0; FAS TE block: -5; GRIN3A LBD mod: 0; ADAM10 inh: -6

What do the screens show for `C[C@H](CO)N1C[C@H](C)[C@@H](CN(C)C(=O)Nc2ccc3c(c2)OCO3)Oc2ccc(NC(=O)Cc3ccccc3)cc2C1=O`?
ADAM17 inh: -3; KLK7 zymogen act: 0; FAS TE block: -5; GRIN3A LBD mod: -2; ADAM10 inh: -5

How did Cc1cccc(N2CCN(c3ccc(N4C(=O)CCCC4=O)cc3[N+](=O)[O-])CC2)c1C do in these assays?
ADAM17 inh: 14*; KLK7 zymogen act: 0; FAS TE block: -7; GRIN3A LBD mod: -5; ADAM10 inh: 2; ADAM10 ctr: 10; ADAM17 confirm: 8

Results for COc1cccc(C(=O)N2CCC[C@@H]2C(=O)N2CCC[C@@H]2C(=O)NCc2ccccc2)c1 ?
ADAM17 inh: 1; KLK7 zymogen act: 0; ADAM10 inh: -1

What do the screens show for `COc1cccc(C(=O)N2CCC[C@@H]2C(=O)N2CCC[C@H]2C(=O)NCc2ccccc2)c1`?
ADAM17 inh: 0; KLK7 zymogen act: 1; ADAM10 inh: 4

Results for CCCCOc1ccccc1-c1ccccc1CN1[C@@H](C(C)C)COCCS1(=O)=O ?
ADAM17 inh: 3; KLK7 zymogen act: 0; FAS TE block: 22; GRIN3A LBD mod: 5; ADAM10 inh: 8

How did COc1ccc(CCNC(=O)c2cc(-c3ccco3)nc3ccccc23)cc1 do in these assays?
ADAM17 inh: 9.5*; KLK7 zymogen act: -1; GRIN3A LBD mod: -2; ADAM10 inh: 16; ADAM10 ctr: inactive; ADAM17 confirm: -271

What do the screens show for `Cc1ccc(C(=O)N2CCC[C@@H]2C(=O)N2CCC[C@H]2C(=O)NCc2ccccc2)cc1C`?
ADAM17 inh: -1; KLK7 zymogen act: 0; ADAM10 inh: 0

What do the screens show for `CC1=C(C(=O)N2CCOCC2)CC(CC(=O)NCc2cccc3ccccc23)C(=O)N1Cc1ccc(C(C)(C)C)cc1` (stereo not given)?
ADAM17 inh: 9.0*; KLK7 zymogen act: 0; FAS TE block: 12; ADAM10 inh: 3; ADAM10 ctr: 14; ADAM17 confirm: 7

What do the screens show for `CCN(CC)C(=O)C1=C(C)N(Cc2ccc(C(C)(C)C)cc2)C(=O)C(CC(=O)NC(c2ccccc2)c2ccccc2)C1` (stereo not given)?
ADAM17 inh: 9.3*; KLK7 zymogen act: 1; FAS TE block: 14; ADAM10 inh: 5; ADAM10 ctr: 27*; ADAM17 confirm: 13*

What do the screens show for `O=C1Cn2nnc(-c3ccccc3)c2C2c3cc(Br)ccc3CCN12` (stereo not given)?
ADAM17 inh: -3; KLK7 zymogen act: 1; ADAM10 inh: -7

What do the screens show for `COc1ccc(C(=O)Nc2ccc(S(=O)(=O)N3CCc4ccccc43)cc2)cc1`?
ADAM17 inh: 9.2*; KLK7 zymogen act: 0; FAS TE block: 25; GRIN3A LBD mod: 5; ADAM10 inh: 19; ADAM10 ctr: 21*; ADAM17 confirm: 15*

How did CN(C)CCCN1CC(=O)N2CCc3ccc(Br)cc3C2CC1=O (stereo not given) do in these assays?
ADAM17 inh: -2; KLK7 zymogen act: 0; ADAM10 inh: 0

Results for COc1ccc(-c2csc(NC(=O)CN3C(=O)CCC3=O)n2)cc1OC ?
ADAM17 inh: -1; KLK7 zymogen act: 0; FAS TE block: -9; GRIN3A LBD mod: 0; ADAM10 inh: 12

What do the screens show for `C[C@H](NC(=O)c1nc[nH]c1C(=O)N[C@@H](Cc1ccccc1)C(=O)OCc1ccccc1)C(=O)OCc1ccccc1`?
ADAM17 inh: 11*; KLK7 zymogen act: 0; FAS TE block: 17; GRIN3A LBD mod: -10; ADAM10 inh: 16; ADAM10 ctr: 33*; ADAM17 confirm: 19*

How did CCOC(=O)Cc1csc(NC(=O)COc2ccccc2)n1 do in these assays?
ADAM17 inh: 10.0*; KLK7 zymogen act: 0; FAS TE block: -5; GRIN3A LBD mod: -1; ADAM10 inh: 11; ADAM10 ctr: -9; ADAM17 confirm: -1

Results for CCN(CC)C(=O)N1CCC(NC(=O)Cc2ccccc2)CC1 ?
ADAM17 inh: 9.4*; KLK7 zymogen act: 0; FAS TE block: -9; GRIN3A LBD mod: -3; ADAM10 inh: 3; ADAM10 ctr: -6; ADAM17 confirm: 1

How did Nc1ccn([C@@H]2O[C@H](C(=O)N[C@H](Cc3ccccc3)C(=O)N3CCN(CC(=O)N4CCCC4)CC3)[C@@H](O)[C@H]2O)c(=O)n1 do in these assays?
ADAM17 inh: -4; KLK7 zymogen act: 1; ADAM10 inh: -10

Results for Cc1cc(C)cc(C(=O)NCC(=O)OCC(=O)N2CCN(S(=O)(=O)c3ccc4ccccc4c3)CC2)c1 ?
ADAM17 inh: 10*; KLK7 zymogen act: 0; FAS TE block: 14; GRIN3A LBD mod: 6; ADAM10 inh: 15; ADAM10 ctr: 26*; ADAM17 confirm: 12*

How did Cc1ccc(S(=O)(=O)NC(=S)c2ccccc2)cc1 do in these assays?
ADAM17 inh: -1; KLK7 zymogen act: 0; FAS TE block: -9; GRIN3A LBD mod: -2; ADAM10 inh: 1

How did COc1cc(C)c(C)cc1S(=O)(=O)N1CCN(Cc2ccc3c(c2)OCO3)CC1 do in these assays?
ADAM17 inh: 8.8*; KLK7 zymogen act: 0; FAS TE block: 11; GRIN3A LBD mod: -4; ADAM10 inh: 8; ADAM10 ctr: 23*; ADAM17 confirm: 9.3*

What do the screens show for `CSCCC(NC(=O)c1cccc(S(=O)(=O)N2CCOCC2)c1)c1nc2ccccc2[nH]1` (stereo not given)?
ADAM17 inh: 10*; KLK7 zymogen act: 0; FAS TE block: -5; GRIN3A LBD mod: 1; ADAM10 inh: 3; ADAM10 ctr: 14; ADAM17 confirm: 7
